Screening results (PubChem)
This is a sample that favours compounds with a hit; in the whole collection about 3.8% have one here.
Y pestis TopoI – inhibitors of Yersinia pestis topoisomerase I; Y. pestis Topo-I cleavage product accumulation, plate reader; activity, % at 10 µM; 360,000 compounds, 0.064% hits; in the data active means activity above about 50%, passing the limit was not always enough
PrP UTR inh – suppresses PrP 5' UTR mRNA reporter expression; AID 488862; 340,000 compounds, 0.35% hits; cell-based PrP 5' UTR mRNA reporter, plate reader; inhibition, % (no concentration beside the values); in the data active means inhibition above about 52%; further: 0 = median of the neutral control wells
Mtb FBA inh – Mtb fructose-bisphosphate aldolase inhibition | inhibition, % at 1 µM | AID 588726 | 360,000 compounds, 2.3% hits | purified M. tuberculosis FBA, fluorescence read-out; in the data active means inhibition above about 27%;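 further: 0% = vehicle and 100% = reference inhibitor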
PrPC surface inh – inhibitors of human cell surface prion protein PrPC; P04156; TR-FRET read-out; inhibition, % at 13.8 µM; 370,000 compounds, 0.43% hits; in the data active means inhibition above about 24%; further: 0% = median of the test wells and 100% = reference compound wells
GDH-TPI inh – counter-screen for M. tuberculosis FBA inhibitors: GDH-TPI coupled enzymes. GDH-TPI coupled enzyme counterscreen, NADH absorbance. 360,000 compounds, 1.2% hits. inhibition, % at 4.8 µM; in the data active means inhibition above about 30%;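 further: 0% = DMSO wells and 100% = wells lacking the enzyme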
Mtb hypoxia inh – Mtb hypoxia fluorescent reporter inhibition; M. tuberculosis hypoxia-regulated fluorescent reporter, fluorescence; fluorescence inhibition, % (concentration not given with the values); 300,000 compounds, 0.1% hits; in the data active means fluorescence inhibition mostly above about 23%, no sharp cut-off; inactive means mostly below about 17%
PrPC confirm – confirmation of inhibitors of cell surface human prion protein | inhibition, % at 13.8 µM | 1,500 compounds, 65% hits | shares compounds with PrPC surface inh | cell surface PrPC level, TR-FRET; in the data active means inhibition above about 25%
LD9 tox – LD9 cell cytotoxicity, PrPc inhibitor counter-screen; 1,500 compounds, 29% hits; shares compounds with PrPC surface inh; inhibition, % at 13.8 µM; LD9 cells cytotoxicity, luminescence viability; in the data active means inhibition above about 9.5%
Active calls of the source: *.

For CC1(CC(=O)NN=Cc2cc3c(cc2Br)OCO3)OCCO1 the results were Mtb hypoxia inh 13.
CCn1cc(C=NNC(=O)C2(C)CC2(Cl)Cl)c(C)n1 (stereo unspecified) was read as Mtb hypoxia inh -4.
For O=C(Cn1cnc2ccccc21)NN=Cc1cccnc1 the results were Mtb hypoxia inh -2.
For O=C(c1cnn2c(C(F)(F)F)cc(-c3cccs3)nc12)N1CCCC1 the results were Y pestis TopoI -3, PrP UTR inh -11, Mtb FBA inh 7, PrPC surface inh -11, GDH-TPI inh 8 and Mtb hypoxia inh 0.
Screening N#Cc1c(SCC(=O)Nc2nncs2)sc2c(O)cc(=O)[nH]c12 returned Y pestis TopoI -7, PrP UTR inh 12, Mtb FBA inh -4, PrPC surface inh 27*, GDH-TPI inh 8, PrPC confirm 1 and LD9 tox -4.
Screening COc1ccc(-c2c(C)oc3c(CN4CCOCC4)c(O)ccc3c2=O)cc1OC returned Y pestis TopoI -1, PrP UTR inh -9, Mtb FBA inh 18, PrPC surface inh -1, GDH-TPI inh 9 and Mtb hypoxia inh -5.
COC(=O)c1cc(Br)c(=O)n(-c2nccs2)c1 was read as Y pestis TopoI -7, PrP UTR inh -5, Mtb FBA inh 2, PrPC surface inh 49*, GDH-TPI inh -3, Mtb hypoxia inh 7, PrPC confirm 94* and LD9 tox -3.
Screening O=c1nc(SCc2cccc(C(F)(F)F)c2)nc2ccccn12 returned Y pestis TopoI 7, PrP UTR inh -1, Mtb FBA inh 6, PrPC surface inh 34*, GDH-TPI inh 2, PrPC confirm 16 and LD9 tox -3.
Screening Cc1ccnc2c1ccc1cccnc12 returned Y pestis TopoI 3, PrP UTR inh 26, Mtb FBA inh -3, PrPC surface inh 35*, GDH-TPI inh 0, PrPC confirm 38* and LD9 tox 35*.
Screening O=C(NNc1ccccc1Br)C(O)(c1cccc(C(F)(F)F)c1)c1cccc(C(F)(F)F)c1 returned Y pestis TopoI -13, PrP UTR inh -27, Mtb FBA inh 2, PrPC surface inh 30*, GDH-TPI inh 6, Mtb hypoxia inh -7, PrPC confirm 6 and LD9 tox 1.
`O=C(NCc1cccc(Cl)c1)c1cc(COc2ccc3ncccc3c2)on1` gave Y pestis TopoI 25, PrP UTR inh -15, Mtb FBA inh 4, PrPC surface inh 25*, GDH-TPI inh 8, Mtb hypoxia inh 2, PrPC confirm 26* and LD9 tox 15*.
COc1ccc(OC)c(C2NC(=O)N(C)C(C)=C2C(=O)OCc2ccccc2)c1 (stereo unspecified) was read as Y pestis TopoI 16, PrP UTR inh 13, Mtb FBA inh 0, PrPC surface inh 68*, GDH-TPI inh 9, Mtb hypoxia inh 19, PrPC confirm 79* and LD9 tox -4.
`CC(C)(C)C(=O)ON=C(N)c1ccc([N+](=O)[O-])s1` gave Mtb hypoxia inh -6.
`COc1cc(C=N/N=C2/NC(=O)C(c3ccccc3)S2)ccc1O` (stereo unspecified) gave Mtb hypoxia inh 10.
Screening C=CCNC(=O)/C(=C/c1ccco1)NC(=O)c1ccc(Br)o1 returned Y pestis TopoI 6, PrP UTR inh -21, Mtb FBA inh 2, PrPC surface inh 3 and GDH-TPI inh 2.
For CNC(=S)NN=C(C)c1ccc(Cl)s1 the results were Mtb hypoxia inh 15.
`O=S(=O)(CCN1CCN(c2ccccc2O)CC1)c1cc(Cl)ccc1Cl` gave Y pestis TopoI 6, PrP UTR inh -14, Mtb FBA inh -2, PrPC surface inh 36*, GDH-TPI inh -4, Mtb hypoxia inh 7, PrPC confirm 3 and LD9 tox -2.
Cc1cccc(NC(=O)CON=Cc2ccc3c(c2)OCO3)c1 was read as Mtb hypoxia inh 4.
C[n+]1cc2c3c(ccc2c2ccc4cc5c(cc4c21)OCO5)OCO3 was read as PrPC surface inh 87*, PrPC confirm 101* and LD9 tox 99*.
Screening Cc1cc(=O)n2c3ccccc3n(CC(O)CN3CCOCC3)c2c1C#N (stereo unspecified) returned Y pestis TopoI -2, PrP UTR inh -24, Mtb FBA inh 6, PrPC surface inh 1, GDH-TPI inh 12 and Mtb hypoxia inh -7.
Cc1cnc(NC(=O)c2cc(S(=O)(=O)N(C)C)ccc2N2CCCC2)s1 was read as Y pestis TopoI 14, Mtb FBA inh -1, PrPC surface inh 72*, GDH-TPI inh 16, Mtb hypoxia inh -5, PrPC confirm 79* and LD9 tox -8.
`Cc1ccc2c(c1)c(C)cc[n+]2Cc1ccccc1` gave Y pestis TopoI -7, PrP UTR inh -14, Mtb FBA inh 12, PrPC surface inh -3, GDH-TPI inh 7 and Mtb hypoxia inh 11.
Screening O=C(N/N=C/c1ccncc1)c1ccccn1 returned Y pestis TopoI 3, PrP UTR inh -39, Mtb FBA inh -1, PrPC surface inh -15 and GDH-TPI inh 7.
`N#Cc1ccc(NC(=O)Nc2ccc(Cl)cc2)cc1` gave Y pestis TopoI -9, PrP UTR inh -39, Mtb FBA inh -2, PrPC surface inh 27*, GDH-TPI inh -1, PrPC confirm 32* and LD9 tox 16*.
For CC1C(OC(=O)CCC(=O)NC(C)(C)CO)O[C@H]2OC3(C)CC[C@H]4[C@H](C)CCC1C24OO3 (stereo partly specified) the results were Y pestis TopoI 16, PrP UTR inh -30, Mtb FBA inh 3, PrPC surface inh 33*, GDH-TPI inh 14, PrPC confirm 33* and LD9 tox 19*.
Screening Cc1ccc(NS(=O)(=O)c2ccc(NN=Cc3ccccc3OCC(=O)O)c([N+](=O)[O-])c2)c(C)c1 returned Mtb hypoxia inh 18.
Screening COC(=O)CSc1nc(Cc2ccccc2)nc2ccccc12 returned Y pestis TopoI 1, PrP UTR inh -18, Mtb FBA inh 3, PrPC surface inh 68*, GDH-TPI inh 7, Mtb hypoxia inh 10, PrPC confirm 91* and LD9 tox -7.
Cc1ccc(Cc2c(-c3ccco3)nc3ccc(Br)cn23)cc1 was read as Mtb FBA inh -5, PrPC surface inh 34*, PrPC confirm 57* and LD9 tox -5.
`CC(=O)OC1C2C(CC(C)C3C=CC(=O)[C@]31C)OC(=O)C2C` (stereo partly specified) gave Mtb hypoxia inh 15.
CC(CC(=O)Nc1cccc2c1CCCC2)=NNC=O was read as Mtb hypoxia inh 2.
For CCN1C(=O)C2C(c3ccc(C)cc3)N3C(=O)N(c4cccc(C)c4)C(=O)[C@@]3(Cc3ccccc3)C2C1=O (stereo partly specified) the results were Mtb hypoxia inh 4.
